{"source": "paper PMC9574860", "about": "“Chemical Toolkit for PARK7: Potent, Selective, and High-Throughput” (Journal of Medicinal Chemistry, 2022)", "note": "Out of some 7,900 compounds screened, about 400 (5.1%) showed an effect of 50% or more. The entries come from a sample that favours strong results as a whole.", "data": [{"target": "Parkinson's disease protein 7 (PARK7/DJ1) (human, UniProt Q99497)", "sequence (Q99497 whole entry, looked up, the tested form may be a part)": "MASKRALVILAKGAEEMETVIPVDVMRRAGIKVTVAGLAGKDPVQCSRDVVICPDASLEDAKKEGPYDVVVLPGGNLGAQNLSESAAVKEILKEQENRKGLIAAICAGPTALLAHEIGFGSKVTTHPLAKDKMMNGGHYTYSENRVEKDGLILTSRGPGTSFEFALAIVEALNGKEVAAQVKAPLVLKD", "test": "primary screen, percent inhibition; read as competition with a fluorescent probe by fluorescence polarization; higher = more effect of the substance", "conditions": "100 µM", "summary_of_the_method": "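Fluorescence-polarization probe displacement (JYQ-107, 20 nM final, 2 h) after 2 h preincubation of PARK7 (0.2 μM final) with each fragment at 100 μM final. Read-out ex/em 480/520 nm; remaining activity derived from FP signal loss relative to reference controls.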", "units": {"Inhibition %": "%"}, "values": [{"compound": "CC1CCCCC1NC(=O)Cn1cnc(C#N)n1", "note": "(stereo not shown)", "Inhibition %": 5.45}, {"compound": "O=S(=O)(C=Cc1ccccc1)NCc1cccnc1", "Inhibition %": 15.5}, {"compound": "CCN(CC1COc2ccccc2O1)C(=O)CCl", "note": "(stereo not shown)", "Inhibition %": 21.2}, {"compound": "N#Cc1cnn(Cc2ccc(S(=O)(=O)F)cc2)c1", "Inhibition %": 7.21}, {"compound": "C=CC(=O)NCCc1cnn(C)c1", "Inhibition %": 3.91}, {"compound": "CC1CC1C(=O)N1CC(CS(=O)(=O)F)C1", "note": "(stereo not shown)", "Inhibition %": 16.8}, {"compound": "O=[N+]([O-])c1cccc(S(=O)(=O)F)c1", "Inhibition %": 99.2}, {"compound": "CC(C)C1(c2ccccc2)CO1", "note": "(stereo not shown)", "Inhibition %": 4.43}, {"compound": "CSC1(C(=O)Nc2cccc(S(=O)(=O)F)c2)CC1", "Inhibition %": 101}, {"compound": "O=C(CCl)Nc1ccc2[nH]c(=O)[nH]c2c1", "Inhibition %": 34.3}, {"compound": "CCCC(=O)Nc1ccc(C(=O)CCl)cc1", "Inhibition %": 5.21}, {"compound": "CCC(=O)N1CCCC1C1CCCN1C1CCOC1=O", "note": "(stereo not shown)", "Inhibition %": 8.79}, {"compound": "C=CC(=O)N1CCOCC(C)C1", "note": "(stereo not shown)", "Inhibition %": 6.12}, {"compound": "Nc1nccnc1S", "Inhibition %": 26.8}, {"compound": "Cc1ccc(Sc2ccc(NC(=O)CCl)cc2)c(C)c1", "Inhibition %": 25.5}, {"compound": "O=C(CCl)NCc1ccc(Cl)s1", "Inhibition %": 15.9}, {"compound": "CC(=O)NCCc1ccc(C(=O)CCl)s1", "Inhibition %": 90.4}, {"compound": "CCN(C(=O)Cn1c(S)nc2ccccc2c1=O)C1CC1", "Inhibition %": 0.694}, {"compound": "O=C(c1cccs1)N1CCCCC1CCS(=O)(=O)F", "note": "(stereo not shown)", "Inhibition %": 84.1}, {"compound": "C=CC(=O)Nc1ccc(F)c(F)c1", "Inhibition %": 7.82}, {"compound": "FC(F)(F)c1ccccc1OCC1CO1", "note": "(stereo not shown)", "Inhibition %": 11.7}, {"compound": "Cc1ccc(C(=O)O)cc1B1OC(C)(C)C(C)(C)O1", "Inhibition %": 9.09}, {"compound": "CC1CC(N2CCn3c(nnc3C3CC3)C2)C(=O)O1", "note": "(stereo not shown)", "Inhibition %": 18}, {"compound": "Cc1cccc(C)c1NC(=O)Cn1cnc(C#N)n1", "Inhibition %": 6.38}, {"compound": "C=CC(=O)NC1CCN(c2ncccc2F)C1", "note": "(stereo not shown)", "Inhibition %": 14.9}, {"compound": "CCCn1c(C)cc(C(=O)Cn2cnc(C#N)n2)c1C", "Inhibition %": 6.57}, {"compound": "O=C(NCc1ccccc1)N1CCCCC1C1OCCO1", "note": "(stereo not shown)", "Inhibition %": 6.92}, {"compound": "Cc1ccc2[nH]c3c(c2c1)CN(C(=O)n1ccnc1)CC3", "Inhibition %": 67.1}, {"compound": "O=S(=O)(C=Cc1ccccc1)NC1CCCn2ncnc21", "note": "(stereo not shown)", "Inhibition %": 12.3}, {"compound": "COc1cccc(NC(=O)CCl)c1", "Inhibition %": 19.1}, {"compound": "CC(C)(C)n1nccc1B1OC(C)(C)C(C)(C)O1", "Inhibition %": 6.06}, {"compound": "CC1(C)OB(c2ccc(C3CCC(=O)N3)cc2)OC1(C)C", "note": "(stereo not shown)", "Inhibition %": 6.79}, {"compound": "Cc1cc(OC(F)F)ccc1B1OC(C)(C)C(C)(C)O1", "Inhibition %": 3.76}, {"compound": "C=CC(=O)Nc1c(C)nn(C)c1N1CCC1", "Inhibition %": 87.1}, {"compound": "Cc1nn(C)c(Cl)c1C=CC(=O)N1CCC(C(=O)O)C1.Cl", "note": "(stereo not shown)", "Inhibition %": 7.34}, {"compound": "CN1CCN(c2cccc(C#N)n2)CC1", "Inhibition %": 5.08}, {"compound": "O=C(CCl)C1CCOCC1", "Inhibition %": 99}, {"compound": "Cl.O=C(CCl)N1CCN(c2cccc(Cl)c2)CC1", "Inhibition %": 44.3}, {"compound": "O=C1NC(c2ccccc2)C12CCCC2", "note": "(stereo not shown)", "Inhibition %": 3.32}, {"compound": "C=CC(=O)NCC1CCCc2sc(C)nc21", "note": "(stereo not shown)", "Inhibition %": 5.16}, {"compound": "CC1(C)OB(c2ccc(S(=O)(=O)NCCO)cc2)OC1(C)C", "Inhibition %": 4.41}, {"compound": "Cc1ccc(S(=O)(=O)N2CCCCC2C2OCCO2)cc1", "note": "(stereo not shown)", "Inhibition %": 3.92}, {"compound": "COC(=O)C1CC(S(=O)(=O)F)CN1C(=O)C1CC1C", "note": "(stereo not shown)", "Inhibition %": 13.7}, {"compound": "CC1(C)OB(c2cccc(-n3ccnn3)c2)OC1(C)C", "Inhibition %": 6.79}, {"compound": "Cc1oc(C(N)=O)cc1C(=O)CCl", "Inhibition %": 30.9}, {"compound": "C=CC(=O)Nc1ccc2c(c1)N(C)CCO2", "Inhibition %": 52.4}, {"compound": "C=CC(=O)N1CCC(c2ncno2)CC1", "Inhibition %": 9.72}, {"compound": "CC(Cl)Cc1cc2ccc(O)cc2oc1=O", "note": "(stereo not shown)", "Inhibition %": 12.3}, {"compound": "N#Cc1cc(Cl)nc(C2CC2)n1", "Inhibition %": 4.67}, {"compound": "N#Cc1cccc(NC[C@H]2CCO[C@@H]2c2ccccc2)n1", "Inhibition %": 3}, {"compound": "C=CC(=O)N1CCCCC1c1noc(C2CC2)n1", "note": "(stereo not shown)", "Inhibition %": 29.3}, {"compound": "C=CC(=O)NCC1CCC(F)(F)CC1", "Inhibition %": 5.38}, {"compound": "CN1C(=O)Cc2cc(C(=O)CCl)ccc21", "Inhibition %": 83.4}, {"compound": "O=C(CCl)NCCc1ccc(Cl)cc1Cl", "Inhibition %": 23.1}, {"compound": "CC1CC(Sc2nnc(-c3ccco3)o2)C(=O)O1", "note": "(stereo not shown)", "Inhibition %": 1.96}, {"compound": "CC1(C)OB(c2ccc(N)c(O)c2)OC1(C)C", "Inhibition %": 92.7}, {"compound": "CC1(C)OB(c2ccc3cc(N)ccc3c2)OC1(C)C", "Inhibition %": 87.8}, {"compound": "O=C(CCl)Nc1ccccc1-c1ccccc1", "Inhibition %": 8.41}, {"compound": "Cc1csc(NC(=O)CCN2C(=O)CCC2=O)n1", "Inhibition %": 5.08}, {"compound": "Cc1ccc([N+](=O)[O-])cc1NC(=O)CCl", "Inhibition %": 18.4}, {"compound": "C=CC(=O)NC1COCc2ccccc21", "note": "(stereo not shown)", "Inhibition %": 9.84}, {"compound": "O=C(CCl)Nc1ccc(Cl)c(C(F)(F)F)c1", "Inhibition %": 26.2}, {"compound": "O=C(CCl)NCCOc1cccc(Cl)c1", "Inhibition %": 17.8}, {"compound": "C=CC(=O)N1CC(S(=O)(=O)N2CCc3ccccc32)C1", "Inhibition %": 3.57}, {"compound": "N#Cc1ccn(-c2ccccc2)n1", "Inhibition %": 6.25}, {"compound": "C=CC(=O)NC1CCCc2c1cnn2CC", "note": "(stereo not shown)", "Inhibition %": 8.99}, {"compound": "C#CC(=O)Cc1ccccc1", "Inhibition %": 7.8}, {"compound": "C=CC(=O)N1c2cc(OC)ccc2NC(=O)C1C", "note": "(stereo not shown)", "Inhibition %": 9.84}, {"compound": "CC1(C)OB(C2CNC2)OC1(C)C.O=C(O)C(F)(F)F", "Inhibition %": 11.6}, {"compound": "C=CS(=O)(=O)c1ccc(C#N)cn1", "Inhibition %": 1.18}, {"compound": "Cc1nc(C#N)[nH]c1C", "Inhibition %": 3.54}, {"compound": "Cl.O=C(CCl)N1CCN(c2cnccn2)CC1", "Inhibition %": 55.6}, {"compound": "OC1(C2CO2)CCOCC1", "note": "(stereo not shown)", "Inhibition %": 7.63}, {"compound": "C=CC(=O)N1CCCCC1c1nc2ccccc2o1", "note": "(stereo not shown)", "Inhibition %": 7.43}, {"compound": "CCC(C)c1ccc(NC(=O)CCl)cc1", "note": "(stereo not shown)", "Inhibition %": 99.1}, {"compound": "Cc1cc(C)n(S(=O)(=O)c2ccc(C)c(C)c2)n1", "Inhibition %": 3.92}, {"compound": "Cl.O=C(CCl)c1csc(N2CCCCC2)n1", "Inhibition %": 2.02}, {"compound": "COC(=O)c1c(NC(=O)CCl)sc(C)c1C", "Inhibition %": 10.8}, {"compound": "Cn1c(=O)[nH]c2ccc(B3OC(C)(C)C(C)(C)O3)cc21", "Inhibition %": 0.0918}]}]}
